# Source: PubChem (National Center for Advancing Translational Sciences (NCATS))
# JMJD2A Tudor inh: inhibitors of human JMJD2A Tudor domain; O75164; actives 4.4% (n = 390,000); Potency, µM (doses to about 114 µM), inactives show at the highest dose activity change, negative = inhibition, hits mostly inhibitors; AlphaScreen JMJD2A-Tudor / H3K4me3 peptide binding; AID 504339; further: on the % scale 0 is the no-effect control and ±100 the full control effect; nearly all actives have a fitted effect of over 50% in size
# HP1b binding inh: blocks HP1-beta chromodomain binding to methylated histone tails. P83916. AlphaScreen HP1-beta / biotin-H3K9me3 peptide binding. Potency, µM (series often up to 114 µM), for the others: at the top dose activity change, negative = inhibition, hits mostly inhibitors. actives 0.56% (n = 390,000); further: nearly all actives have a fitted effect of over 70% in size
# Target sequence (P83916 whole entry, looked up): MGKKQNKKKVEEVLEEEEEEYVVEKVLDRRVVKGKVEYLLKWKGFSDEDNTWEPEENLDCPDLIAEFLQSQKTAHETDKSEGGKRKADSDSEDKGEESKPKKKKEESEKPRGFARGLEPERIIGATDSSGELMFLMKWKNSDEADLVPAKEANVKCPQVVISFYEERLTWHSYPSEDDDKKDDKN
#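 AlphaScreen: HP1-beta (50 nM) preformed 30 min with biotin-H3(1-18)K9me3 peptide (50 nM) in PBS pH 7.4, 0.01% Tween-20. Compound added for 30 min at RT, then streptavidin donor/nickel chelate acceptor beads (10 ug/mL) for 30 min.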
# BAZ2B inh: blocks human BAZ2B. Q9UIF8. actives 4.4% (n = 360,000). Potency, µM (doses to about 114 µM), inactives show top-dose activity change, negative = inhibition, usual class: inhibitors. AID 504333. AlphaScreen BAZ2B-H3K14Ac peptide displacement; further: on the % scale 0 is the no-effect control and ±100 the full control effect; nearly all actives have a fitted effect of over 60% in size
#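 BAZ2B 50 nM plus b-H3(5-23)K14Ac 50 nM, PBS pH 7.4/0.01% Tween-20, 30 min RT; compound added (max 110 uM), 30 min RT; streptavidin donor/Ni-chelate acceptor beads 10 ug/mL final, 20 min dark; AlphaScreen read.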
# Sfp PPTase inh: blocks B. subtilis Sfp PPTase activity; Q9F4F7; actives 3.5% (n = 310,000); Potency, µM, without a hit: largest response in the series, negative = inhibition, usual class: inhibitors; Biochemical Sfp PPTase activity, qHTS;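 further: the enzyme is Sfp with the accession as filed and its product quenches rhodamine fluorescence; 0% = enzyme reaction without inhibitor and -100% = no enzyme wells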
#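 Fluorescence-quenching assay: 15 nM Sfp-PPTase preincubated 15 min at room temperature with compound, then 5 uM rhodamine-CoA and 12.5 uM BHQ-2-labelled YbbR peptide added. Fluorescence (ex 525/em 598 nm) read at start and after 30 min; difference gives rate.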
# G9a block: blocks human histone lysine methyltransferase G9a. Q96KQ7. G9a H3K9 monomethylation, AlphaScreen, 2 h. Potency, µM (doses to about 102 µM), without a hit: at the highest dose activity, negative = inhibition, actives largely listed as inhibitors. actives 8.8% (n = 350,000). AID 504332; further: on the % scale 0 is the no-effect control and ±100 the full control effect; nearly all actives have a fitted effect of over 75% in size
# Target sequence (Q96KQ7 913-1193 limits assumed): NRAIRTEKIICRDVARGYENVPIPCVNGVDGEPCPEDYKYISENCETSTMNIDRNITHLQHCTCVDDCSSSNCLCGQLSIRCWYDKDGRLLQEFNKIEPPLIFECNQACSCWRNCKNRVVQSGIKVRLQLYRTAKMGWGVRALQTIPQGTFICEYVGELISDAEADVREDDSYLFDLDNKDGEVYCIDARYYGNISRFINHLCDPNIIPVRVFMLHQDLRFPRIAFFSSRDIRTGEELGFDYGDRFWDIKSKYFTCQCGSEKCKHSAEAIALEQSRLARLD
#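 G9a (20 nM) preincubated 15 min RT with compounds, then 500 nM biotinylated H3K9 peptide and 20 uM SAM added; 2 h RT reaction. Monomethyl-H3K9 product detected by AlphaScreen with anti-H3K9me1 antibody, streptavidin donor and anti-rabbit IgG acceptor beads.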
# * marks the source's active call; other numbers are inactive results; ? = inconclusive; . = no result shown; [ ] = remark or other dose. In the library only some 12% were active in any assay of this set; here they are far more common. The call rests on the fitted dose curve; in most records, active means well fitted curve in the direction sought with a large enough effect; inconclusive means small, poorly fitted or top-dose-only effect, or another doubt; inactive means no such curve, though single readings can be large; an effect the other way counts as inactive or inconclusive. Potency means the concentration at half of the fitted maximal effect.
SMILES,JMJD2A Tudor inh,HP1b binding inh,BAZ2B inh,Sfp PPTase inh,G9a block
O=C(Nc1cccc(Br)c1)N1CCN2CCCCC2C1 (stereo not drawn),2.4%,36.5%,?,.,?
O=C(NC(=S)Nc1ccccn1)c1ccccc1,-4.9%,48.7%,3.5%,?,50.1µM*
Cn1c2ccccc2c(=O)c2ccc(C#CC3(N)CCCCC3)cc21,5.8%,76.9%,2.5%,-15.5%,39.8µM*
Cn1c2ccc(CC(=O)O)cc2c2cc(CC(=O)O)ccc21,-12.5%,27.1%,?,-13.1%,50.1µM*
O=C(NCc1cccc(Cl)c1)c1cnc(N2CCCCC2)c2ccccc12,16.8%,64.4%[57 µM],26.5%,.,45.7%[59 µM]
CC(=O)Nc1sc(-c2ccccc2)nc1-c1ccccc1,-3.4%,18.8%,-14.2%,14.2%,10.7%[59 µM]
Cc1c(C(=O)OCc2ccccc2)[nH]c2c1C(=O)CC(c1ccco1)C2 (stereo not drawn),25.1µM*,70.8µM*,50.1µM*,39.8µM*,?
Cc1nc2ccc(NC(=O)Nc3ccnc4cccnc34)cc2o1,.,.,.,-8.0%,.
COc1ccc(NC(C)C(=O)N/N=C/c2c(O)ccc3ccccc23)cc1 (stereo not drawn),-13.4%,50.2%,-0.1%,16.6%,44.7µM*
O=C(O)c1ccc(N2CCN(Cc3ccc4c(c3)OCO4)CC2)c([N+](=O)[O-])c1,?,?,-1.5%,6.5%,-11.5%[2.33 µM]
Cc1oc2ncnc(N3CCOCC3)c2c1C(=O)Nc1ccc(Br)cc1F,-10.6%,24.2%,12.5%,.,13.3%[59 µM]
COc1cccc(C2c3cc4c(cc3OC(C)(N3CCCC3)C2C)OCO4)c1O (stereo not drawn),?,-28.4%,.,.,.
CCCCn1c(N)c(N(CCOC)C(=O)CSCc2ccc(C)cc2)c(=O)[nH]c1=O,-11.0%,46.0%,6.5%,.,44.7µM*
C/C(CC1(O)/C(=N/O)CCc2nonc21)=N\O (stereo not drawn),15.8µM*,14.6%,3.9%,11.4%,39.8µM*
O=C1Nc2ccccc2Nc2ccccc21,50.1µM*,5.2%,?,-20.2%,14.1µM*
NC(N)=NCCC[C@H](NC(=O)CNC(=O)c1ccccc1)C(=O)Nc1cc(C(F)(F)F)ccc1Cl,-30.1%,.,.,.,.
CCOc1cc(/C=C2\C(=O)NN(c3ccccc3)C2=O)cc([N+](=O)[O-])c1O,50.1µM*,39.8µM*,?,0.2%,31.6µM*
CCCCn1c(N)c(N(CCOC)C(=O)CSCc2ccc(Cl)c(Cl)c2)c(=O)[nH]c1=O,-8.3%,5.5%,1.2%,.,56.2µM*
CCc1nnc(NC(=O)CCC(=O)N2CCN(c3cc(Cl)ccc3C)CC2)s1,-34.4%,-10.0%,-25.0%,-4.8%,7.4%
c1ccc(NC2=Nc3cccc4cccc2c34)cc1,-12.8%[57.1 µM],-14.3%,?,2.1%,25.1µM*
COc1ccc(-n2c(Cc3cccn3C)nnc2SCC(=O)Nc2ccc(Cl)cc2)cc1,?,-24.5%,?,15.9%,?
CCCCCC(=O)Nc1cc(S(=O)(=O)N2CCCCC2)ccc1N1CCOCC1,-3.4%,28.7%,-1.7%,6.6%,-1.8%[12.7 µM]
COc1ccc(C=C2c3ccccc3C(=O)c3ccccc32)c(OC)c1,.,.,12.6µM*,-4.9%,28.2µM*
CC(C)C(c1nnnn1Cc1cccs1)N1CCN(C(=O)c2ccco2)CC1 (stereo not drawn),?,-16.1%,-8.4%,17.8µM*,.
S=c1[nH]nc(Nc2ccccc2Cl)s1,6.31µM*,22.4µM*,44.7µM*,-93.4%,1.41µM*
SMILES,JMJD2A Tudor inh,HP1b binding inh,BAZ2B inh,Sfp PPTase inh,G9a block
CCC#CCOCC(=O)Nc1ccccc1,.,.,.,14.0%,.
COC(=O)C1=C(C)OC(N)=C(C#N)C1c1ccco1 (stereo not drawn),-1.9%,40.8%,1.8%,4.7%,-16.4%[59 µM]
O=S(=O)(c1ccc(F)cc1)c1nc(-c2ccco2)oc1Nc1ccc(F)cc1,-28.1%,6.7%,?,-1.9%,50.1µM*
CCOC(=O)c1c(NC(=O)c2cc(=O)c3ccc(C)cc3o2)sc(C)c1C,-15.3%,27.2%,0.9%,.,-3.3%[59 µM]
O=C(NCc1ccco1)c1ccc(-c2ccc(Cl)cc2)o1,-35.5%,-12.8%,?,11.6%,50.1µM*
CCCCn1nnnc1SCC(=O)Nc1ccc(N(C)C)cc1,?,-15.9%,-37.9%,-4.0%,44.7µM*
Oc1ccc(/C=N/Nc2nccnc2Cl)cc1,-6.3%[57.1 µM],-10.3%,-2.0%,-29.7%,4.9%[12.7 µM]
CCCCC(=O)OCc1cc(=O)n2nc(C3CCCCC3)sc2n1,-8.3%,6.7%,-5.3%,.,26.3%[59 µM]
COc1ccc(C)cc1NC(=O)CSCc1cc(=O)n2c(C)csc2n1,0.0%,44.6%,79.4µM*,.,-3.1%
COc1ccc(OC)c(NC(=O)c2cc3c(=O)oc4ccccc4c3s2)c1,-11.9%,30.1%,-2.0%,.,2.2%[59 µM]
CCOc1ccccc1N1C(=O)CC(Sc2n[nH]c(-c3ccccc3)n2)C1=O (stereo not drawn),1.41µM*,12.6µM*,?,35.5µM*,1.58µM*
COc1cc(-c2cc(C(=O)Nc3ccc(S(=O)(=O)NCc4ccco4)cc3)c3ccccc3n2)cc(OC)c1OC,-16.4%,11.8%,-2.4%,4.2%,-39.1%[59 µM]
NS(=O)(=O)c1ccc(CCNc2nc(CN3CCOCC3)nc3sc4c(c23)CCC4)cc1,-23.4%,21.1%,-29.6%,-9.7%,12.6µM*
O=C(c1c(F)cccc1F)N(C1CCCCC1)C1CCCCC1,19.2%,71.5%,-1.1%,24.7%,48.6%
COc1ccccc1C(=O)Nc1ncc2c(n1)CC(c1ccco1)CC2=O (stereo not drawn),-30.4%,8.0%,50.1µM*,-26.3%,50.1µM*
COC(=O)c1ccc(CNC(=O)c2nc(Cn3nc(C)c(Br)c3C)no2)cc1,-11.2%,39.7%,-20.3%,.,-3.4%[59 µM]
COc1ccc(C2CC(c3ccccc3)Oc3cc(C)c(Cl)c(C)c32)cc1 (stereo not drawn),4.8%,30.2%,.,-2.2%,.
Cc1ccc(NC(=O)CSc2nnc3ccc4ccccc4n23)cc1,?,72.8%,31.8%,.,-6.3%[59 µM]
Nc1c2c(nc3ccccc13)N(C1CCCCC1)CC2,7.08µM*,-18.5%,?,-56.2%,?
Cn1ncc([N+](=O)[O-])c1C(=O)Nc1cccc(Cl)c1,-11.9%,5.7%,-0.1%,-1.2%,11.8%[0.501 µM]
CSc1nc(N)c2ncn([C@@H]3O[C@H](COP(=O)(O)OP(=O)(O)O)C(O)[C@H]3O)c2n1 (stereo partly drawn),.,.,.,.,9.47µM*
CCOC(=O)c1c(NC(N)=O)sc(C)c1C,-13.1%,43.3%,-10.1%,-13.3%,1.9%[59 µM]
CCN(CCCNC(=O)Cn1ncc2c([nH]c3ccc(C)cc32)c1=O)c1cccc(C)c1,-13.5%,32.2%,-0.6%,4.5%,4.5%[59 µM]
